Inconclusive results are not listed. Calls of active or inactive are those of the source. Unless noted, no cut-off is given here; in the data, nearly all actives have AC50 up to about 26 µM.
Legend:
[1] = growth inhibition of DIPG glioma cells, dose response, cell-based, SU-DIPG-XVII, MIPE5.0, CellTiter-Glo, qHTS (AID 1347060); settings: SU-DIPG-XVII viability, CellTiter-Glo ATP luminescence;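 for AC50: cells exposed to compound for 48 hours before viability readout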
[2] = growth inhibition of DIPG glioma cells, dose response, cell-based, SU-DIPG-XIII, MIPE5.0, CellTiter-Glo, qHTS (AID 1347064; cut-off not given, nearly all actives have AC50 up to about 23 µM;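 for AC50: cells exposed to compound for 48 hours before the viability read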); settings: SU-DIPG-XIII viability, CellTiter-Glo ATP luminescence
[3] = viability loss in pontine glioma line – cell-based, SU-DIPG-XXV, MIPE5.0, CellTiter-Glo, qHTS, dose response (AID 1347065); settings: CellTiter-Glo ATP luminescence;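 note: cells exposed to compound for 48 hours before ATP readout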
[4] = JHH-DIPG-1 glioma cell viability, MIPE5.0 library, CellTiter-Glo luminescence, qHTS (AID 1347067); settings: JHH-DIPG-1 glioma viability, CellTiter-Glo ATP luminescence;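 note: cells exposed to compound for 48 hours before readout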
[5] = SU-DIPG-VI glioma cell viability, MIPE4.0 library, CellTiter-Glo luminescence, qHTS (AID 1347066; cut-off not given, nearly all actives have AC50 up to about 30 µM;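 note: cells exposed to compound for 48 hours before readout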); settings: CellTiter-Glo ATP luminescence
[6] = SU-DIPG-XXV glioma cell viability, MIPE5.0 library, qHTS (AID 1347068; cut-off not given, nearly all actives have IC50 up to about 30 µM;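 for IC50: cells exposed to compound for 48 hours before viability readout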)
[7] = sensitizers of A549 cells to miR-34 induction, primary screen, imaging, A549 dox-inducible miR-34, nuclei and caspase counts (AID 1347080;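 active = compounds whose cell count with miR-34 switched on is under 0.7 times the count with it off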); settings: A549 miR-34 inducible, Hoechst nuclei count, 48 h
[8] = modifiers of HSF1 nuclear foci, imaging, Selleck Cancer Library (AID 1347162; in the data active = plate-normalised HSF1 focus index below about 0.46); settings: human cells, at 10 µM; SSMD: measured here: HSF1 foci SSMD mean; cell count: measured here: cell number; plate-normalised HSF1 focus index: stronger effect = lower value
[9] = survival rescue of mitochondrial mutant cells in low glucose, primary screen, MELAS cybrids, Rieske KO mouse fibroblasts, CellTiter-Glo (AID 1508586;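 active = mean z-score across replicates of 1.96 or higher in either the MELAS or the Rieske mutant cell line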;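 note: z relative to plate mean and SD of compound and empty wells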)
[10] = ovarian cancer cell viability with rucaparib, profiling panel, oncology-focused library, rucaparib conditional (AID 1508598;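 active = normalized viability below 100% at a tested concentration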); settings: patient-derived ovarian cancer cells, CellTiter-Glo viability, 144 h, stronger effect = lower value

c1ccc(-c2cc(CCC3CCNCC3)c3ccccc3n2)cc1
active: AC50 [1] 23.5 µM | AC50 [2] 23.5 µM | AC50 [3] 23.5 µM

CC#CC(=O)N1CCC[C@H]1c1nc(-c2ccc(C(=O)Nc3ccccn3)cc2)c2c(N)nccn12
inactive: outcome [1] | outcome [2] | outcome [3] | outcome [4]

COc1cc(-c2nn(C3CCC(N4CCN(C(C)=O)CC4)CC3)c3ncnc(N)c23)ccc1NC(=O)c1cc2ccccc2n1C (stereo unspecified)
inactive: outcome [5] | outcome [6]
active: AC50 [1] 3.72 µM | AC50 [2] 7.42 µM | AC50 [3] 4.17 µM | AC50 [4] 7.42 µM

O=C(C[C@@H]1C/C=C\CCC(=O)O[C@H](c2ccccc2)CNC1=O)NCc1ccc(Cl)cc1
inactive: outcome [1] | outcome [2] | outcome [3] | outcome [5] | outcome [4] | outcome [6]

CC(C)(C)NC(=O)c1cncn1C1CCN(c2ccc(-c3nnc(C(F)(F)F)o3)cn2)CC1
active: AC50 [1] 10.5 µM | AC50 [2] 5.9 µM | AC50 [3] 1.48 µM

Cc1cc(-c2cc(OC(=O)c3ccccc3)ccc2Cl)cc2nnc(Nc3ccc(OCCN4CCCC4)cc3)nc12
active: AC50 [1] 5.12 µM | AC50 [2] 7.23 µM | AC50 [3] 5.12 µM | AC50 [4] 5.12 µM

CN1CCN(c2cccc(Nc3nc4c(-c5ccc(S(C)(=O)=O)cc5)cccn4n3)c2)CC1
6270: cell count [8]
0.496: fold change ([7]; measured here: relative caspase fold change +Dox/-Dox)
5770: cell count ([7]; measured here: total cells with miR-34 induction, stronger effect = lower value)
active: AC50 [1] 16.6 µM | AC50 [2] 16.6 µM | AC50 [3] 11.8 µM | AC50 [5] 23.5 µM | AC50 [4] 20.9 µM | IC50 [6] 11.8 µM | viability ([10]; at 0.000305 µM, OCI-P5x cells, without rucaparib) 90.7% | viability ([10]; at 0.00122 µM, OCI-P5x cells, without rucaparib) 96.6% | viability ([10]; at 0.0781 µM, OCI-P5x cells, without rucaparib) 99.2% | viability ([10]; at 5 µM, OCI-P5x cells, with rucaparib 20 µM, 100% = cells with rucaparib alone) 45% | viability ([10]; at 5 µM, OCI-P5x cells, without rucaparib) 77.6%
-2.58: SSMD [8]
6470: cell count ([7]; measured here: total cells without miR-34 induction)
inactive: fold change ([7]; stronger effect = lower value, cell number ratio, induced over uninduced) 0.892 | plate-normalised HSF1 focus index [8] 0.914 | z-score ([9]; MELAS cybrid survival, CellTiter-Glo 48 h, stronger effect = higher value) -0.221 | viability ([10]; at 0.000305 µM, OCI-C5x cells, with rucaparib 10 µM, 100% = cells with rucaparib alone) 113% | viability ([10]; at 0.000305 µM, OCI-C5x cells, without rucaparib) 104% | viability ([10]; at 0.000305 µM, OCI-P5x cells, with rucaparib 20 µM, 100% = cells with rucaparib alone) 101% | viability ([10]; at 0.00122 µM, OCI-C5x cells, with rucaparib 10 µM, 100% = cells with rucaparib alone) 115% | viability ([10]; at 0.00122 µM, OCI-C5x cells, without rucaparib) 112% | viability ([10]; at 0.00122 µM, OCI-P5x cells, with rucaparib 20 µM, 100% = cells with rucaparib alone) 109% | viability ([10]; at 0.00488 µM, OCI-C5x cells, with rucaparib 10 µM, 100% = cells with rucaparib alone) 114% | viability ([10]; at 0.00488 µM, OCI-C5x cells, without rucaparib) 123% | viability ([10]; at 0.00488 µM, OCI-P5x cells, with rucaparib 20 µM, 100% = cells with rucaparib alone) 107% | viability ([10]; at 0.00488 µM, OCI-P5x cells, without rucaparib) 104% | viability ([10]; at 0.0195 µM, OCI-C5x cells, with rucaparib 10 µM, 100% = cells with rucaparib alone) 115% | viability ([10]; at 0.0195 µM, OCI-C5x cells, without rucaparib) 125% | viability ([10]; at 0.0195 µM, OCI-P5x cells, with rucaparib 20 µM, 100% = cells with rucaparib alone) 117% | viability ([10]; at 0.0195 µM, OCI-P5x cells, without rucaparib) 107% | viability ([10]; at 0.0781 µM, OCI-C5x cells, with rucaparib 10 µM, 100% = cells with rucaparib alone) 114% | viability ([10]; at 0.0781 µM, OCI-C5x cells, without rucaparib) 129% | viability ([10]; at 0.0781 µM, OCI-P5x cells, with rucaparib 20 µM, 100% = cells with rucaparib alone) 112% | viability ([10]; at 0.313 µM, OCI-C5x cells, with rucaparib 10 µM, 100% = cells with rucaparib alone) 113% | viability ([10]; at 0.313 µM, OCI-C5x cells, without rucaparib) 128% | viability ([10]; at 0.313 µM, OCI-P5x cells, with rucaparib 20 µM, 100% = cells with rucaparib alone) 115% | viability ([10]; at 0.313 µM, OCI-P5x cells, without rucaparib) 111% | viability ([10]; at 1.25 µM, OCI-C5x cells, with rucaparib 10 µM, 100% = cells with rucaparib alone) 115% | viability ([10]; at 1.25 µM, OCI-C5x cells, without rucaparib) 138% | viability ([10]; at 1.25 µM, OCI-P5x cells, with rucaparib 20 µM, 100% = cells with rucaparib alone) 112% | viability ([10]; at 1.25 µM, OCI-P5x cells, without rucaparib) 111% | viability ([10]; at 5 µM, OCI-C5x cells, with rucaparib 10 µM, 100% = cells with rucaparib alone) 110% | viability ([10]; at 5 µM, OCI-C5x cells, without rucaparib) 206%
0.00545: z-score ([9]; Rieske KO mouse fibroblast survival, CellTiter-Glo 72 h)

O=C(c1ccc(Nc2nc(C3CC3)cn3c(-c4cn[nH]c4)cnc23)c(F)c1)N1CCOCC1
active: AC50 [1] 5.25 µM | AC50 [2] 5.9 µM | AC50 [3] 3.72 µM | AC50 [4] 2.63 µM

CCC[C@H](NC(=O)[C@@H]1[C@H]2CCC[C@H]2CN1C(=O)[C@@H](NC(=O)[C@@H](NC(=O)c1cnccn1)C1CCCCC1)C(C)(C)C)C(=O)C(=O)NC1CC1
inactive: outcome [1] | outcome [2] | outcome [3] | outcome [5] | outcome [6]
active: AC50 [4] 18.6 µM

CC[C@@H](C)Nc1cc(C(=O)NC2CC3CC[C@@H](C2)N3c2ccc(C(=O)C3CC3)cn2)c(C)cc1C(N)=O (stereo partly specified)
active: AC50 [1] 0.118 µM | AC50 [2] 0.166 µM | AC50 [3] 0.0934 µM | AC50 [4] 0.148 µM

CCOc1cc(C(C)(C)C)ccc1C1=N[C@@](C)(c2ccc(Cl)cc2)[C@@](C)(c2ccc(Cl)cc2)N1C(=O)N1CCN(CC(=O)N2CCOCC2)CC1
active: AC50 [1] 11.5 µM | AC50 [2] 14.5 µM | AC50 [3] 10.3 µM

CCCc1cc(C(=O)N[C@H](Cc2ccc(-c3cccc(OC(F)(F)F)c3)nc2)C(=O)N[C@@H]2CCNC2)sc1C
active: AC50 [1] 23.5 µM | AC50 [2] 16.6 µM | AC50 [3] 20.9 µM | AC50 [4] 10.5 µM

O=C(Nc1ccc2[nH]nc(-c3ccncc3)c2c1)[C@@H]1CCN(CC(=O)N2CCN(c3ccc(-c4ncccn4)cc3)CC2)C1
active: AC50 [1] 1.05 µM | AC50 [2] 1.48 µM | AC50 [3] 1.05 µM | AC50 [4] 0.525 µM

CCN(CC)CCNc1ccc(C)c2sc3ccccc3c(=O)c12
active: AC50 [1] 13.2 µM | AC50 [2] 20.9 µM | AC50 [3] 16.6 µM | AC50 [4] 18.6 µM

CCOc1ccc(Cc2cc([C@@H]3O[C@H](CO)[C@@H](O)[C@H](O)[C@H]3O)ccc2Cl)cc1
1.4: SSMD [8]
6780: cell count [8]
inactive: outcome [1] | outcome [2] | outcome [3] | outcome [5] | outcome [4] | outcome [6] | plate-normalised HSF1 focus index [8] 1.07

Source: PubChem BioAssay
